Compounds without any hit were thinned out: in the full panel of roughly 83,000, 20% have a hit.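 Note: values are percent growth. 100 is the growth of untreated cells, values between 100 and 0 indicate rising inhibition; between -100 and 0 indicates cell death.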 Unmarked numbers belong to inactive results. Active and inactive are the calls of the source. The calls were made as follows: active = growth percent below 10; inactive = the rest.

Among the test systems are HT29 colon; SNB-75 CNS; SNB-19 CNS; U251 CNS; PC-3 prostate; SK-MEL-5 melanoma; UACC-62 melanoma; LOX IMVI melanoma; SK-MEL-28 melanoma; SK-MEL-2 melanoma.
Common to all, as to assay: NCI-60 one-dose screen, 48 h (100 = growth as untreated, 0 = no growth, -100 = all killed)
Common to all, as to conditions: 10 µM

As to `Cc1cccc2c1O/C(=C\c1ccc([N+](=O)[O-])o1)C2=O`, the growth in the test on HT29 colon is -67.4% (active); in the test with SNB-75 CNS, 65%; in the test on SNB-19 CNS, 44.2%; in the test on U251 CNS it was -19.7% (active); with PC-3 prostate, -36.3% (active); in the test on SK-MEL-5 melanoma, -83.5% (active). Also, the growth with UACC-62 melanoma is -58.9% (active); in the test on LOX IMVI melanoma, -83.6% (active); with SK-MEL-28 melanoma, -56.6% (active); in the test on SK-MEL-2 melanoma, -62.8% (active).
As to `COc1ccc(C2CC(c3ccc(N(C)C)cc3)=NN2c2ccc(S(N)(=O)=O)cc2)cc1` (stereo not given), the growth was 29.6% in the test with HT29 colon; 69.6% in the test on SNB-75 CNS; 66.6% in the test on SNB-19 CNS; 26.6% in the test with U251 CNS; 18.9% in the test on PC-3 prostate; 69.4% in the test on SK-MEL-5 melanoma. For the same molecule, the growth in the test on UACC-62 melanoma is 62.3%; in the test on LOX IMVI melanoma, 54.9%; with SK-MEL-28 melanoma it was 86.3%; in the test on SK-MEL-2 melanoma, 79.7%.
Turning to `COC(=O)C(C(C[N+](=O)[O-])c1ccccc1)=P(c1ccccc1)(c1ccccc1)c1ccccc1` (stereo not given), the growth in the test on HT29 colon was 67.7%; in the test with SNB-75 CNS, 85.3%; in the test with SNB-19 CNS, 98.4%; with U251 CNS, 88.3%; with PC-3 prostate, 85.4%; in the test with SK-MEL-5 melanoma, 98.5%. Besides, the growth with UACC-62 melanoma is 90%; in the test with LOX IMVI melanoma, 58.1%; in the test with SK-MEL-28 melanoma it was 109%; in the test with SK-MEL-2 melanoma, 89.4%.
For `O=C(CCCCC[P+](c1ccccc1)(c1ccccc1)c1ccccc1)NC(COC(=O)C(Cl)Cl)(COC(=O)C(Cl)Cl)COC(=O)C(Cl)Cl`, the growth with HT29 colon is 96.6%; in the test on SNB-75 CNS, 103%; with SNB-19 CNS, 98.3%; in the test on U251 CNS, 97.1%; with PC-3 prostate, 90.5%; in the test on SK-MEL-5 melanoma, 92.4%. Besides, the growth is 98% in the test on UACC-62 melanoma, 102% in the test on LOX IMVI melanoma, 108% in the test with SK-MEL-28 melanoma and 100% with SK-MEL-2 melanoma.
Regarding `CC(C)N(CCNc1nc(C(Cl)(Cl)Cl)nc2cc(Cl)ccc12)C(C)C`, the growth is -32.9% (active) with HT29 colon; 8.33% (active) in the test on SNB-75 CNS; 22.9% with SNB-19 CNS; -61.5% (active) in the test with U251 CNS; -5.1% (active) with PC-3 prostate; -97% (active) in the test on SK-MEL-5 melanoma. The growth was -62.2% (active) in the test with UACC-62 melanoma, -80.2% (active) in the test with LOX IMVI melanoma, -80.9% (active) with SK-MEL-28 melanoma and -60% (active) in the test with SK-MEL-2 melanoma.
Consider `Cc1cc(Nc2ccc(Cl)cc2)nc(NCCCNc2ccnc3cc(Cl)ccc23)n1`, for which the growth in the test with HT29 colon was -91.4% (active); in the test on SNB-75 CNS, -94.9% (active); in the test with SNB-19 CNS, -14.3% (active); in the test on U251 CNS, -91.3% (active); with PC-3 prostate it was -19.4% (active); in the test with SK-MEL-5 melanoma it was -99.8% (active). The growth in the test with UACC-62 melanoma is -80.2% (active); in the test on LOX IMVI melanoma, -83.8% (active); with SK-MEL-28 melanoma it was -99.8% (active); in the test with SK-MEL-2 melanoma, -93.4% (active).
`COc1cc(-c2nc(Nc3nc4ccccc4s3)[nH]c(=O)c2C#N)cc(OC)c1O`: the growth in the test with HT29 colon is 110%; in the test with SNB-75 CNS, 88.6%; in the test with SNB-19 CNS, 96.1%; with U251 CNS it was 105%; in the test on PC-3 prostate, 101%; in the test with SK-MEL-5 melanoma it was 106%. Further, the growth in the test with UACC-62 melanoma is 102%; with LOX IMVI melanoma, 106%; in the test with SK-MEL-28 melanoma, 110%; in the test on SK-MEL-2 melanoma, 105%.
As to `NC(=O)SCC(=O)Nc1ccc(S(N)(=O)=O)cc1`, the growth is 107% in the test on HT29 colon; 96.3% in the test with SNB-75 CNS; 104% in the test on SNB-19 CNS; 104% in the test with U251 CNS; 100% in the test on PC-3 prostate; 102% with SK-MEL-5 melanoma. The growth with UACC-62 melanoma is 89%; with LOX IMVI melanoma it was 97%; with SK-MEL-28 melanoma, 113%; in the test on SK-MEL-2 melanoma, 111%.
Take `CCCCCCc1cc(N=Nc2ccc(S(=O)(=O)Nc3cc(C)nc(C)n3)cc2)c(O)cc1O`: the growth was 95.6% with HT29 colon; 91.8% in the test with SNB-75 CNS; 103% in the test with SNB-19 CNS; 100% with U251 CNS; 96.2% in the test on PC-3 prostate; 98.9% in the test with SK-MEL-5 melanoma. Also, the growth in the test with UACC-62 melanoma is 105%; with LOX IMVI melanoma, 96.2%; in the test on SK-MEL-28 melanoma, 115%; in the test on SK-MEL-2 melanoma it was 90.5%.
`COc1ccc(-c2nc3sc(-c4ccc(OC)cc4)c(-c4ccc(OC)cc4)n3c2/C=C/c2ccc(C(C)C)cc2)cc1`: the growth was 92.5% with HT29 colon; 55.9% in the test on SNB-75 CNS; 103% in the test with SNB-19 CNS; 102% with U251 CNS; 79.4% in the test with PC-3 prostate; 99.9% in the test on SK-MEL-5 melanoma. Also, the growth in the test on UACC-62 melanoma was 86.9%; in the test on LOX IMVI melanoma it was 98.6%; with SK-MEL-28 melanoma, 100%; in the test with SK-MEL-2 melanoma it was 84.3%.
On to `Nc1ccccc1NC(=O)CCCCC(=O)Nc1ccc2c(c1)/C(=C/c1ccc[nH]1)C(=O)N2`, for which the growth is 67.2% with HT29 colon; 16.9% with SNB-75 CNS; 76.4% in the test with SNB-19 CNS; 48.5% with U251 CNS; 81.6% in the test on PC-3 prostate; 87.7% in the test with SK-MEL-5 melanoma. Besides, the growth with UACC-62 melanoma is 58%; in the test with LOX IMVI melanoma it was 85.2%; with SK-MEL-28 melanoma it was 86.1%; in the test on SK-MEL-2 melanoma, 46.2%.
Turning to `CC1(C)OC2=C(CC1Br)C(=O)C(=O)c1ccccc12` (stereo not given), the growth in the test with HT29 colon was -11.7% (active); in the test with SNB-75 CNS, 11.1%; in the test with SNB-19 CNS it was -19% (active); in the test with U251 CNS, -73.7% (active); in the test on PC-3 prostate, -16.8% (active); in the test with SK-MEL-5 melanoma it was -99.7% (active). Moreover, the growth in the test on UACC-62 melanoma was -78.9% (active); in the test with LOX IMVI melanoma, -77.3% (active); with SK-MEL-28 melanoma, -94% (active); in the test with SK-MEL-2 melanoma it was -42.9% (active).
`CC(=O)c1nc2ccccc2n1CCN1CCN(C)CC1`: the growth in the test on HT29 colon is -3.6% (active); with SNB-75 CNS it was 6.87% (active); with SNB-19 CNS, 73.7%; with U251 CNS, 28.4%; in the test with PC-3 prostate, 33.4%; in the test with SK-MEL-5 melanoma, 38.5%. Also, the growth was 50.7% with UACC-62 melanoma, 36.7% with LOX IMVI melanoma, 48% in the test with SK-MEL-28 melanoma and 25.4% with SK-MEL-2 melanoma.
`CCOCCOCCOCCOCCOCCOCCOCCOCCOCCO` (tested in a mixture with another compound): the growth was -44% (active) in the test on HT29 colon; 32.8% in the test on SNB-75 CNS; 25.2% with SNB-19 CNS; 7.66% (active) in the test with U251 CNS; 9.21% (active) with PC-3 prostate; -81.6% (active) with SK-MEL-5 melanoma. Also, the growth in the test on UACC-62 melanoma is 13.2%; in the test with LOX IMVI melanoma, -72.5% (active); in the test with SK-MEL-28 melanoma, 36.5%; with SK-MEL-2 melanoma it was -61.7% (active).

Values taken from PubChem BioAssay (NCI).
